Data reported in PubChem BioAssay (NCI).
“And” between values parts separate entries of the source, which are not always exact repeats. Equal values may be shown once. Compounds without any hit were thinned out: in the full panel of roughly 79,000, 15% have a hit. Where a structure was tested more than once in an assay, its records may differ in their call. The source made the active and inactive calls. Rule as the data show it: active = growth inhibition above about 70%; inactive = the rest.

Tests used:
[1] = NCI Yeast Anticancer Drug Screen. Data for the rad52 strain (AID 147);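 also: 0% = growth of vehicle-treated control cultures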; details: S. cerevisiae rad52 mutant growth inhibition, stronger effect = higher value
How it was run: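 The repair-mutant yeast strain was incubated with compounds, then growth was read and inhibition derived relative to vehicle.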

[2] = NCI Yeast Anticancer Drug Screen. Data for the wt1 strain (AID 149);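 also: 0% = growth of vehicle-treated wt1 cultures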; details: S. cerevisiae wt1 strain (SPY 50644) growth inhibition, stronger effect = higher value
How it was run: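 Yeast wt1 strain exposed to compounds; growth inhibition measured relative to vehicle-treated controls.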

[3] = NCI Yeast Anticancer Drug Screen. Data for the rad50EPP+ strain (AID 151);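 also: 0% = growth of vehicle-treated control cultures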; details: S. cerevisiae rad50 mutant strain, stronger effect = higher value
How it was run: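 Vehicle-normalised growth inhibition; rad50EPP+ yeast strain, altered in DNA damage repair, compound-treated.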

[4] = NCI Yeast Anticancer Drug Screen. Data for the mgt1 strain (AID 153); details: S. cerevisiae mgt1 mutant growth inhibition, stronger effect = higher value
How it was run: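 Vehicle-normalized growth inhibition is determined in mgt1 yeast, a strain selected for a defined alteration in DNA repair or cell cycle control.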

[5] = NCI Yeast Anticancer Drug Screen. Data for the rad50 strain (AID 155);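 also: 0% = growth of vehicle-only cultures of the same strain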; details: S. cerevisiae rad50 strain growth inhibition, stronger effect = higher value
How it was run: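 Yeast carrying a defined DNA repair defect were exposed to test compounds, and growth was compared with vehicle-treated controls to give percent inhibition.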

[6] = NCI Yeast Anticancer Drug Screen. Data for the mec2-1 strain (AID 157); details: S. cerevisiae mec2-1 strain, stronger effect = higher value
How it was run: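 Mutant yeast (mec2-1) grown with compound; growth inhibition relative to vehicle control reported.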

[7] = NCI Yeast Anticancer Drug Screen. Data for the sgs1 mgt1 strain (AID 161);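 also: 0% = growth of cultures given vehicle only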; details: S. cerevisiae sgs1 mgt1 strain, stronger effect = higher value
How it was run: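 This yeast growth screen uses a strain with defined DNA-repair lesions; compound-treated growth is compared with vehicle-treated growth.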

[8] = NCI Yeast Anticancer Drug Screen. Data for the CLN2oe strain (AID 163);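 also: 0% = growth of vehicle-only control cultures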; details: S. cerevisiae CLN2oe strain, stronger effect = higher value
How it was run: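 Compounds are applied to yeast harbouring a defined cell-cycle control change; reduced growth compared with vehicle-treated controls gives the value.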

[9] = NCI Yeast Anticancer Drug Screen. Data for the cln2 rad14 strain (AID 165);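 also: 0% = growth equal to vehicle treated cultures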; details: S. cerevisiae cln2 rad14 strain, stronger effect = higher value
How it was run: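 Readout is yeast growth inhibition versus vehicle-treated controls, using a strain with cln2 and rad14 alterations exposed to compound.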

[10] = NCI Yeast Anticancer Drug Screen. Data for the bub3 strain (AID 167); details: S. cerevisiae bub3 mutant strain, stronger effect = higher value
How it was run: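 Compounds were applied to a genetically altered yeast strain carrying a cell-cycle control defect. Growth inhibition was scored against vehicle-treated controls.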

[11] = NCI Yeast Anticancer Drug Screen. Data for the wt2 strain (AID 169);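 also: 0% = growth of vehicle-treated yeast cultures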; details: S. cerevisiae wt2 strain growth inhibition, stronger effect = higher value
How it was run: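 Against vehicle-treated controls, the growth of yeast exposed to each compound was compared, and the inhibition was recorded.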

[12] = NCI Yeast Anticancer Drug Screen. Data for the mlh1 strain (AID 171);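 also: 0% = growth of vehicle-treated control cultures of the same strain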; details: S. cerevisiae mlh1 strain growth inhibition, stronger effect = higher value
How it was run: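 Measured: yeast growth. Reference: vehicle-treated controls. Organism: strain with a defined alteration affecting DNA damage repair or cell cycle control, treated with compound.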

[13] = NCI Yeast Anticancer Drug Screen. Data for the sgs1 strain (AID 173);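 also: 0% = growth of vehicle-only control cultures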; details: S. cerevisiae sgs1 mutant, stronger effect = higher value
How it was run: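 Each compound was added to cultures of the altered yeast strain. Growth was recorded, and inhibition was derived by comparison with vehicle controls.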

[14] = NCI Yeast Anticancer Drug Screen. Data for the mlh1 rad18 strain (AID 175); details: S. cerevisiae mlh1 rad18 strain growth inhibition, stronger effect = higher value
How it was run: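 Genetically defined yeast (DNA repair-deficient) exposed to compounds; growth inhibition determined relative to vehicle.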

[15] = NCI Yeast Anticancer Drug Screen. Data for the rad18 strain (AID 177); details: S. cerevisiae rad18 mutant growth inhibition, stronger effect = higher value
How it was run: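 Vehicle-treated cultures served as the baseline for scoring compound-induced growth inhibition in DNA-repair-mutant yeast.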

[16] = at 5.0 µM (retest, dose inferred, filed as 0.5)
[17] = at 50.0 µM (retest, dose inferred, filed as 5.0)

Measured: growth inhibition

CCOC(=O)/C(=C\c1ccc(C#N)cc1)C(C)=O
inactive: [1]; at 1.2 µM -40% | [1]; at 3.7 µM -32% | [1]; at 11.0 µM -4% | [2]; at 1.2 µM -15% | [2]; at 3.7 µM 6% | [2]; at 11.0 µM 9% | [3]; at 1.2 µM -8% | [3]; at 3.7 µM 24% | [3]; at 11.0 µM 40% | [4]; at 1.2 µM -23% | [4]; at 3.7 µM -4% | [4]; at 11.0 µM 38% | [5]; at 1.2 µM -9% | [5]; at 3.7 µM 7% | [5]; [16] 36% | [5]; at 11.0 µM 31% | [6]; at 1.2 µM -36% | [6]; at 3.7 µM -27% | [6]; [16] -11% | [6]; at 11.0 µM 13% | [7]; [16] 25% | [8]; at 1.2 µM -20% | [8]; at 3.7 µM -27% | [8]; at 11.0 µM 3% | [9]; [16] 13% | [9]; at 50.0 µM 38.2% | [10]; at 1.2 µM 1% | [10]; at 3.7 µM 3% | [10]; [16] 29% | [10]; at 11.0 µM 58% | [11]; at 1.2 µM -37% | [11]; at 3.7 µM -18% | [11]; at 11.0 µM 18% | [12]; at 1.2 µM 0% | [12]; at 3.7 µM 26% | [12]; at 11.0 µM 69% | [13]; at 1.2 µM -18% | [13]; at 3.7 µM -6% | [13]; at 11.0 µM 25% | [14]; [16] -9% | [15]; at 1.2 µM -30% | [15]; at 3.7 µM 7% | [15]; at 11.0 µM 23%
active: [1]; at 33.0 µM 86% | [1]; at 100.0 µM 99% | [2]; at 33.0 µM 84% | [2]; at 100.0 µM 98% | [3]; at 33.0 µM 84% | [3]; at 100.0 µM 98% | [4]; at 33.0 µM 95% | [4]; at 100.0 µM 99% | [5]; at 33.0 µM 91% | [5]; [17] 94% | [5]; at 50.0 µM 88.8% | [5]; at 100.0 µM 99% | [6]; at 33.0 µM 92% | [6]; [17] 98% | [6]; at 50.0 µM 81.3% | [6]; at 100.0 µM 98% | [7]; [17] 94% | [7]; at 50.0 µM 92% | [8]; at 33.0 µM 87% | [8]; at 100.0 µM 99% | [9]; [17] 94% | [10]; at 33.0 µM 98% | [10]; [17] 99% | [10]; at 50.0 µM 81.2% | [10]; at 100.0 µM 99% | [11]; at 33.0 µM 93% | [11]; at 100.0 µM 99% | [12]; at 33.0 µM 98% | [12]; at 100.0 µM 98% | [13]; at 33.0 µM 93% | [13]; at 100.0 µM 98% | [14]; [17] 97% | [14]; at 50.0 µM 90% | [15]; at 33.0 µM 88% | [15]; at 100.0 µM 98%

COc1ccc2c(c1)n([O-])c1ccccc1[n+]2=O
active: [1]; at 11.0 µM 86% | [1]; at 33.0 µM 95% | [1]; at 100.0 µM 97% | [3]; at 3.7 µM 72% | [3]; at 11.0 µM 93% | [3]; at 33.0 µM 97% | [3]; at 100.0 µM 98% | [4]; at 100.0 µM 88% | [5]; at 11.0 µM 91% | [5]; at 33.0 µM 95% | [5]; [17] 95% and 98% | [5]; at 100.0 µM 98% | [6]; [17] 75% and 99% | [6]; at 100.0 µM 93% | [7]; [17] 71% and 99% | [8]; at 100.0 µM 75% | [9]; [17] 90% and 97% | [9]; at 50.0 µM 96.3% | [10]; [17] 85% and 99% | [10]; at 50.0 µM 95.3% | [10]; at 100.0 µM 91% | [11]; at 100.0 µM 77% | [13]; at 33.0 µM 76% | [13]; at 100.0 µM 95% | [14]; [17] 93% and 98% | [15]; at 3.7 µM 75% | [15]; at 11.0 µM 93% | [15]; at 33.0 µM 97% | [15]; at 100.0 µM 96%
inactive: [1]; at 1.2 µM 16% | [1]; at 3.7 µM 48% | [2]; at 1.2 µM 0% | [2]; at 3.7 µM 2% | [2]; at 11.0 µM 9% | [2]; at 33.0 µM 24% | [2]; at 100.0 µM 69% | [3]; at 1.2 µM 34% | [4]; at 1.2 µM -1% | [4]; at 3.7 µM 2% | [4]; at 11.0 µM 9% | [4]; at 33.0 µM 33% | [5]; at 1.2 µM 18% | [5]; at 3.7 µM 33% | [5]; at 50.0 µM -18.6% | [6]; at 1.2 µM 3% | [6]; at 3.7 µM 7% | [6]; [16] 15% and 27% | [6]; at 11.0 µM 19% | [6]; at 33.0 µM 50% | [6]; at 50.0 µM 50.2% | [7]; at 50.0 µM -13.2% | [8]; at 1.2 µM -4% | [8]; at 3.7 µM -7% | [8]; at 11.0 µM -2% | [8]; at 33.0 µM 25% | [9]; [16] 6% and 22% | [10]; at 1.2 µM 3% | [10]; at 3.7 µM 4% | [10]; [16] 6% and 10% | [10]; at 11.0 µM 14% | [10]; at 33.0 µM 60% | [11]; at 1.2 µM -2% | [11]; at 3.7 µM 11% | [11]; at 11.0 µM 11% | [11]; at 33.0 µM 26% | [13]; at 1.2 µM 5% | [13]; at 3.7 µM 18% | [13]; at 11.0 µM 41% | [14]; at 50.0 µM 6.8% | [15]; at 1.2 µM 39%
5% (inactive) and 73% (active): [7]; [16]
66% (inactive) and 91% (active): [5]; [16]
17% (inactive) and 81% (active): [14]; [16]

CC(=O)Nc1ccc2c(c1)Cc1cc(N=C3C=CC(=O)O3)ccc1-2
active: [1]; at 11.0 µM 85% | [1]; at 33.0 µM 99% | [1]; at 100.0 µM 99% | [2]; at 33.0 µM 99% | [2]; at 100.0 µM 99% | [3]; at 3.7 µM 77% | [3]; at 11.0 µM 96% | [3]; at 33.0 µM 99% | [3]; at 100.0 µM 99% | [4]; at 33.0 µM 99% | [4]; at 100.0 µM 99% | [5]; at 11.0 µM 81% | [5]; at 33.0 µM 99% | [5]; [17] 99% | [5]; at 100.0 µM 99%
inactive: [1]; at 1.2 µM 11% | [1]; at 3.7 µM 27% | [2]; at 1.2 µM 0% | [2]; at 3.7 µM 14% | [2]; at 11.0 µM 41% | [3]; at 1.2 µM 37% | [4]; at 1.2 µM 9% | [4]; at 3.7 µM 19% | [4]; at 11.0 µM 67% | [5]; at 1.2 µM 9% | [5]; at 3.7 µM 31% | [5]; [16] 60% | [5]; at 50.0 µM 28.6% | [6]; at 1.2 µM 19% | [6]; at 3.7 µM 31%
